Among the data in ChEMBL document CHEMBL3433997, “St. Jude Leishmania screening dataset” (2016) are inhibition values, retold here.

Each structure is given as a SMILES string.

Assay type in all cases: functional
Assay [1] concerns the target Solute carrier family 2, facilitated glucose transporter member 1 (Homo sapiens) (UniProt P11166). The experiment in a line: ST_JUDE_LEISH: Cytotoxicity at 2uM final concentration against transgenic Leishmania Mexicana promastigotes LmGLUT1 that are glucose transport deficient and complemented with the human glucose transporter GLUT1. Activity is measured by DNA content using SYBR green in vitro.

Assay [2] deals with Hexose transporter 1 (Plasmodium falciparum) (UniProt O97467). The experiment in a line: ST_JUDE_LEISH: Cytotoxicity at 2uM final concentration against transgenic Leishmania Mexicana promastigotes LmPfHT that are glucose transport deficient and complemented with the Plasmodium falciparum hexose transporter. Activity is measured by DNA content using SYBR green in vitro.
In assay [3] the target is Glucose transporter (Leishmania mexicana) (UniProt O61059). Description: ST_JUDE_LEISH: Cytotoxicity at 2uM final concentration against transgenic Leishmania Mexicana promastigotes LmGT2 that are glucose transport deficient and complemented with the L. Mexicana glucose transporter 2. Activity is measured by DNA content using SYBR green in vitro.

Sequence of Solute carrier family 2, facilitated glucose transporter member 1 (Homo sapiens) (P11166 whole entry): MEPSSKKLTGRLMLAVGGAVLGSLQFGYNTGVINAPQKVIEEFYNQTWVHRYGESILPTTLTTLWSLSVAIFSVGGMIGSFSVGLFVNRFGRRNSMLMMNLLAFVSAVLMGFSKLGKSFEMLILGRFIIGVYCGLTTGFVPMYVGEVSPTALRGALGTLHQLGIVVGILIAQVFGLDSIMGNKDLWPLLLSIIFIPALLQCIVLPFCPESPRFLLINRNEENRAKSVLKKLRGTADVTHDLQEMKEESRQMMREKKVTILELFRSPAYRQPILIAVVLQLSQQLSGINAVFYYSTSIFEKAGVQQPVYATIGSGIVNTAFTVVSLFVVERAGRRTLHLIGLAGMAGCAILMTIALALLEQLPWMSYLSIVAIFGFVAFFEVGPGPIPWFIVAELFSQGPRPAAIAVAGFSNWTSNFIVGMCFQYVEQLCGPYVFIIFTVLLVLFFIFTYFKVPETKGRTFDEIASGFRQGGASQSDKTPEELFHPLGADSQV

In general, inhibition refers to the drop in the measured response relative to a control, in per cent. Regarding `CCN(CC)CCN(CCCc1ccc(-c2ccc(C(F)(F)F)cc2)cc1)C(=O)Cn1c(CCc2cccc(F)c2F)nc(=O)c2ccccc21`, the inhibition is 2.87% in assay [1], 2.91% in assay [2] and 2.33% in assay [3].
`O=C(Nc1ccc(C(F)(F)F)cc1)c1cccc(S(=O)(=O)NC2CCN(CC3CCCCC3)C2)c1` (configuration not stated): the inhibition was determined as 2.01% in assay [1], 0.63% in assay [2] and 0.63% in assay [3].
As to `COc1cccc(C(=O)Nc2ccc(Oc3ccc(Cl)cc3)cc2)c1`, the inhibition in assay [1] was -1.17%; in assay [2] it was -0.22%; in assay [3], -1.01%.
The corresponding values for `CCCCC(=O)NC(c1cccs1)c1cc(Cl)c2cccnc2c1O` (configuration not stated) are 8.63%, 8.32% and 5.17%.
As for `CCCc1ccc(Nc2nc(C)cc(N(CC)CCCN3CCCCC3)n2)cc1`, the inhibition in assay [1] is -3.11%; in assay [2], -2.14%; in assay [3] it was 0.52%.
Regarding `O=C(/C=C/c1ccc(Cl)c(Cl)c1)N1CCC(CN2CCC(c3nc4ccccc4n3CCCO)CC2)CC1`, the inhibition in assay [1] worked out at 4.72%; in assay [2], 4.22%; in assay [3], 5.85%.
Take `O=C(O)c1ccc(-c2c[nH]c3ncc(-c4ccc(Cl)cc4)cc23)cc1`: the figures for the inhibition in assay [1], in assay [2] and in assay [3] were 0.12%, -0.34% and -0.05%, respectively.
For the molecule `COC(=O)C(C)(C)Cc1c(SC(C)(C)C)c2cc(C(C)C)ccc2n1Cc1ccc(Cl)cc1`, the inhibition in assay [1] is 2.2%; in assay [2], 5.38%; in assay [3], -0.32%.
For the molecule `CCC(C)CN1CCN(c2cc(NC(=O)c3cccs3)ccn2)C(C)C1` (configuration not stated), the inhibition was -1.02% in assay [1], 2.3% in assay [2] and 1.68% in assay [3].
Regarding `C=CCN1C(=O)C(=Cc2cc(Br)ccc2O)SC1=Nc1ccccc1`, the figures for the inhibition in assay [1], in assay [2] and in assay [3] were 8.65%, 6.8% and 14.5%, respectively.
The corresponding values for `Cc1sc2nc(CN3CCCC3)nc(-n3c(NCCO)nc4ccccc43)c2c1C` are 4.18%, 5.54% and 5.9%.
Regarding `COc1ccc2nccc([C@@H](O)CN3CCC(NCCOc4ccccc4C(F)(F)F)CC3)c2c1`, the inhibition in assay [1] came out at 0.68%; in assay [2] it was 2.17%; in assay [3] it was 2.28%.
For `CC(Oc1ccc(Cl)cc1)C(=O)NCCC1CCN(CCCCCNC(=O)/C=C/c2ccc(Cl)c(Cl)c2)CC1` (configuration not stated), the inhibition was determined as 2.73% in assay [1], 1.37% in assay [2] and 0.04% in assay [3].
On to `Cc1c(C)c2c(c(C)c1O)CC[C@](C)(C(=O)N1CCC(CCN3CCC(c4c[nH]c5ccccc45)CC3)CC1)O2`, for which the inhibition is 0.17% in assay [1], -1.76% in assay [2] and -0.6% in assay [3].
Taken in the same sequence, the figures for `CCCCCCNC(=N)c1ccc2[nH]c(-c3ccc(O)cc3)nc2c1` were 3.58%, 4.17% and 3.78%.
The corresponding values for `COc1ccc(N2C(=O)c3c(c4ccccc4n3C)C2c2ccccc2O)cc1` (configuration not stated) are 6.27%, 4.4% and 5.53%.
The corresponding values for `CC1Cc2ccccc2N1S(=O)(=O)c1cccc(C(=O)Nc2nc(-c3ccccn3)cs2)c1` (configuration not stated) are 13.8%, 14.6% and 5.62%.
Turning to `OC(CNc1ccnc(Nc2ccc(Cl)cc2)n1)c1ccc(C(F)(F)F)cc1` (configuration not stated), the inhibition in assay [1] is 4.91%; in assay [2], 4.91%; in assay [3], 2.64%.
For the molecule `Cc1ccc(S(C)(=O)=O)cc1/C=C/C(=O)O`, the inhibition in assay [1] was determined as 9.4%; in assay [2] it was 8.46%; in assay [3], 10.4%.
As to `O=C(NC1CC1)c1ccc(N2CCC(Oc3ccc(F)cc3)CC2)nc1`, the inhibition in assay [1] was 2.46%; in assay [2] it was 1.1%; in assay [3], 1.42%.
With `NS(=O)(=O)Cc1cccc(-c2ccnc3ccc(-c4cccc(S(N)(=O)=O)c4)cc23)c1`, the values for the inhibition in assay [1], in assay [2] and in assay [3] were 3.2%, 0.84% and 1.72%, respectively.
The corresponding values for `COc1ccc(CCNCCCCCCNCCc2ccc(OC)c(OC)c2Cl)c(Cl)c1OC` are 0.05%, -0.34% and 0.35%.
Taken in the same sequence, the figures for `NC1=NC(Cc2ccccc2)N(c2ccc(Cl)cc2)C(N)=N1` (configuration not stated) were 8.89%, 6.99% and 5.89%.
With `NC1=NC2(CCCCC2)N(OCCCCCCc2ccccc2)C(N)=N1`, the inhibition in assay [1] turned out to be 2.09%; in assay [2], 1.39%; in assay [3] it was 0.69%.
Consider `CC(CN1CCN(C)CC1)C(=O)Nc1cccc(-c2ccc(-c3nc4cc(C(F)(F)F)ccc4[nH]3)cc2)c1` (configuration not stated), for which the results for the inhibition in assay [1], in assay [2] and in assay [3] were 5.29%, 4.14% and 5.41%, respectively.
The corresponding values for `CCCn1cc2c(ccc3nc(N)nc(N)c32)n1` are 0.63%, 0.8% and 0.23%.
Taken in the same sequence, the figures for `Oc1ccc2ccccc2c1CNCCC1CCCCC1` were 0.07%, 0.52% and 1.73%.
As for `O=C(Nc1ccc2[nH]c(-c3ccccc3)nc2c1)c1cc(-c2ccc3c(c2)OCCO3)n[nH]1`, the values for the inhibition in assay [1], in assay [2] and in assay [3] were 12.2%, 11.6% and 11.4%, respectively.
`Cc1cccc2nc(-c3cccc(-c4cccc(NC(=O)Nc5ccccc5)c4)c3)[nH]c12`: the inhibition in assay [1] worked out at 3.85%; in assay [2], 3.36%; in assay [3], 3.26%.
The corresponding values for `O=C(Nc1cccc(Cl)c1)OC1CCCN2CCCCC12` (configuration not stated) are 10.8%, 10.6% and 9.42%.
For the molecule `CN(C)CCOc1cccc(-c2cnc(N)c(-c3nc4cc(S(C)(=O)=O)ccc4[nH]3)c2)c1`, the inhibition in assay [1] is 1.53%; in assay [2] it was 2.26%; in assay [3], 2.58%.
Consider `CCc1c(C(=O)NC2CCC(N3CCC(c4ccccc4C)CC3)CC2)[nH]c2ccc(OC)cc12` (configuration not stated), for which the results for the inhibition in assay [1], in assay [2] and in assay [3] were 0.2%, -0.58% and -0.08%, respectively.
The corresponding values for `O=C(/C=C/c1ccc(Cl)cc1)NCCCCCN1CCCN(C(=O)Nc2ccc(Cl)c(C(F)(F)F)c2)CC1` are 1.83%, 2.68% and 2.81%.
The corresponding values for `Cc1cc(Nc2nc(Nc3cccc(Cl)c3)nc3ccccc23)n[nH]1` are 10.5%, 17.2% and 9.22%.
